RORgamma inh: inhibitors of mouse ROR gamma transcriptional activity; P51450; Drosophila S2 Gal4-RORgamma UAS-luciferase reporter, 20 h; Potency, µM (series often up to 53.6 µM), hits mostly inhibitors; actives 5.4% (n = 310,000); AID 2551; also: nearly all actives have a fitted effect of over 60% in size
Target sequence (P51450 whole entry, looked up, the tested form may be a part): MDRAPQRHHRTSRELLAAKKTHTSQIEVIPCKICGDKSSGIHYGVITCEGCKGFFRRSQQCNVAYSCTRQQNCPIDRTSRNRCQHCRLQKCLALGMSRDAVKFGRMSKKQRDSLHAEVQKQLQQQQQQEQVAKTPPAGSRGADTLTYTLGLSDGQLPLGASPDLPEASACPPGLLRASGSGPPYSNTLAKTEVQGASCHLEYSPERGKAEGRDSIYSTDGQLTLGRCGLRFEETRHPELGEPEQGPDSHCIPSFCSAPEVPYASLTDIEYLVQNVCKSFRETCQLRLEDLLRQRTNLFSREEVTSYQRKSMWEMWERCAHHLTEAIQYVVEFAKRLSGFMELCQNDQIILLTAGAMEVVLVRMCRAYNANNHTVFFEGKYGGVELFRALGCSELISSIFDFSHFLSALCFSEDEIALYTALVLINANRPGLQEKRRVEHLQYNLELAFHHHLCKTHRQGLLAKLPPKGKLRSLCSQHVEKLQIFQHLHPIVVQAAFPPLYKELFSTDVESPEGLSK
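Read-out: Photinus luciferase luminescence; inhibitors lower reporter signal. Insect Schneider cells with Gal4-ROR gamma fusion under metallothionein promoter, UAS reporter; 700 uM final copper sulfate induction, 20 hr, ambient temperature.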
VP16 counter: counter-screen for ROR gamma inhibitors: Gal4-VP16 reporter | Drosophila S2 Gal4-VP16 UAS-luciferase, luminescence, 20 h | Potency, µM (series often up to 53.6 µM), actives largely listed as inhibitors | actives 3.5% (n = 310,000);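 also: Gal4-VP16 expression switched on by copper sulfate through the metallothionein promoter; nearly all actives have a fitted effect of over 50% in size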
IL1B secr inh: inhibitors of inflammasome signaling (IL-1 beta secretion); THP-1 LPS/ATP IL-1B secretion, AlphaLISA, 16 h; stronger effect = lower value; activity change, % at 57.5 µM; actives 4.7% (n = 360,000); in the data active = activity change below about -50%; inconclusive = mostly about -30% to -49%
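THP-1 cells pretreated 1 hr with compounds (up to 57.5 uM final), then stimulated with LPS (250 ng/mL final) plus ATP (1.25 mM final); secreted IL-1B measured by AlphaLISA after 16 hr, decreased signal indicating inhibition.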
TDP1 cell noCPT: qHTS for Inhibitors of human tyrosyl-DNA phosphodiesterase 1 (TDP1): qHTS in cells in absence of CPT; DT40 Tdp1-/- hTDP1 cells, no CPT, ATP luminescence, 48 h; actives 15% (n = 420,000); Potency, µM (doses to about 46.2 µM), usual class: inhibitors; also: nearly all actives have a fitted effect of over 55% in size
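No-CPT arm: Tdp1-/-;hTDP1 DT40 cells (400/well) plus compounds, incubated ≥48 hr at 37 °C. Readout CellTiter-Glo luminescence.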
DT40 TDP1 CPT: growth inhibition of DT40 Tdp1-/-;hTDP1 cells with camptothecin (screen for TDP1 inhibitors); chicken DT40 Tdp1-/-;hTDP1 cells + 20 nM CPT, ATP luminescence, 48 h; actives 12% (n = 420,000); Potency, µM (doses to about 46.2 µM), actives largely listed as inhibitors; also: nearly all actives have a fitted effect of over 55% in size
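Chicken DT40 Tdp1-/- cells stably complemented with human TDP1 were seeded at 400 cells/well in medium containing 20 nM camptothecin, exposed to pin-transferred compounds, and grown at 37 °C for at least 48 hr. Viability was read as ATP luminescence.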
ELG1 DNA repair: ELG1-dependent DNA repair inhibition; HEK293T ELG1-luciferase reporter, luminescence, 16 h; DNA damage induced by 5-fluorouridine; Potency, µM (top dose mostly 46.1 µM), usual class: inhibitors; actives 2.3% (n = 330,000); also: nearly all actives have a fitted effect of over 55% in size
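Cells (2,000 per well) received 5-fluorouridine plus test compound or DMSO and were incubated 16 hr at 37 °C, 5% CO2. Luciferase activity was read by luminescence 30 min after ONE-Glo addition; signal suppression marked inhibition of damage-induced ELG1 function.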
Hits are given with their value; . = inactive; ? = inconclusive; / = not tested or not shown; [ ] = remark or other dose. Sampled rows, rich in hits. Any-hit rate of the full collection: about 21%. Unless noted, calls follow the shape of the dose curve; as a rule, active = well fitted curve in the direction sought with a large enough effect; inconclusive = small, poorly fitted or top-dose-only effect, or another doubt; inactive = no such curve, though single readings can be large; an effect the other way counts as inactive or inconclusive.

SMILES	RORgamma inh	VP16 counter	IL1B secr inh	TDP1 cell noCPT	DT40 TDP1 CPT	ELG1 DNA repair
Cc1[nH]n(-c2nc(-c3ccccc3F)cc(=O)[nH]2)c(=O)c1CCO	10µM	.	.	.	.	.
CC(C)Cc1nnc(NC(=O)C2CSC3(C)CCC(=O)N23)s1 (stereo not drawn)	/	/	.	.	.	.
Cc1onc(-c2ccccc2)c1C(=O)Nc1ccc(NC(=O)c2c(-c3ccccc3)noc2C)cc1	/	/	.	.	.	/
COc1cc(CNC2CCCc3ccccc32)cc(OC)c1OC (stereo not drawn)	.	.	.	20.6µM	?	.
CCOC(=O)c1ccc(NC(=S)NC(=O)C2CCCC2)cc1	7.08µM	7.08µM	.	.	.	.
COc1cccc(C2CC(c3c(-c4ccccc4)c4cc(Cl)ccc4[nH]c3=O)=NN2S(C)(=O)=O)c1OC (stereo not drawn)	.	?	?	16µM	21µM	23µM
COc1cc(CNC2CCCC2)cc(Cl)c1OCc1ccccc1Cl	.	.	-93.8	23.1µM	23.1µM	.
CN(C)C(=O)c1ccc(-c2ccc3ncnc(NCc4cccs4)c3c2)cc1	.	.	/	.	.	/
Cc1c(N/N=C(\C#N)C(=O)c2ccc(Cl)cc2)c(=O)n(-c2ccccc2)n1C	7.1µM	3.5µM	.	3.7µM	3.7µM	.
Oc1ccc(Br)cc1-c1ccnn1-c1ccccc1	.	.	.	10µM	21µM	?
Nc1nnc(CC(=O)N/N=C/c2ccc(-c3ccccc3)o2)s1	.	.	.	.	.	.
COC(=O)c1ccc(CSc2ccccc2NC(=S)Nc2cccc(C(F)(F)F)c2)o1	/	/	.	?	?	/
Cc1nc(-c2ccc(O)c(O)c2)cs1	.	?	.	?	16µM	?
CCCCn1c(C)cc2c(c1=O)C1O[C@](CCCC)(Cc3cc(C#N)ccc31)O2	.[10 µM]	.[10 µM]	/	/	/	/
COc1ccc(Br)cc1Cn1nnc(C(=O)Nc2cccc(SC)c2)c1N	/	/	/	23µM	16µM	/
O=C(/C=C/c1cccs1)c1ccco1	/	/	.	?	.	/
CCOc1ccccc1C(=O)NCC(=O)OCC(=O)N1CCCC1	/	/	.	.	.	.
CCOC(=O)N1CCN(C(=O)COC(=O)CSc2ccc([N+](=O)[O-])cc2)CC1	/	/	.	.	.	.
Cc1ccc(NC(=O)C(OC(=O)c2ccc(C=O)cc2)c2ccccc2)cc1Cl (stereo not drawn)	.	?	.	?	?	.
Cc1ccccc1C(=O)Nc1nc2c(s1)CC(C(C)(C)C)CC2 (stereo not drawn)	/	/	/	11.6µM	16.4µM	/
Cn1c(N)c(C(=O)COC(=O)Cc2c(F)cccc2Cl)c(=O)n(C)c1=O	/	/	.	.	.	.
Cc1cccc(C(=O)OCC(=O)N(CC(C)C)c2c(N)n(Cc3ccccc3)c(=O)[nH]c2=O)c1C	/	/	.	?	?	.
CCCc1c(C(=O)NNc2ccc(C)cc2)cnn1-c1ccccc1	.	.	/	.	.	7.3µM
O=C(NC(c1ccc(-c2ccccc2)cc1)c1cnccn1)C1CCN(CCOc2ccc(F)cc2)CC1 (stereo not drawn)	/	/	-54	?	?	/
Cc1cccc(C)c1NC(=O)c1csc([C@H]2C[C@H](O)[C@@H](CO)O2)n1	/	/	.	.	.	/
SMILES	RORgamma inh	VP16 counter	IL1B secr inh	TDP1 cell noCPT	DT40 TDP1 CPT	ELG1 DNA repair
COc1cccc(CNC(=O)C2CCN(S(=O)(=O)c3cn(C)cn3)CC2)c1	/	/	/	.	.	/
c1ccc(C2NCCc3ccccc32)cc1 (stereo not drawn)	.	.	.	26µM	?	.
C[C@@H]1CN([C@H](C)CO)C(=O)CCCn2cc(nn2)CO[C@H]1CN(C)S(=O)(=O)c1ccccc1F	/	/	.	.	.	/
CC(/C=C1\SC(=S)N(CC(=O)O)C1=O)=C\c1ccccc1	.[10 µM]	.	.	.	.	?
Cc1noc(C)c1CCC(=O)Nc1cc(C(=O)O)ccc1Cl	/	/	.	.	.	/
CCn1c(=O)c(C(=O)NNC(=O)Cc2ccccc2)c(O)c2ccccc21	13µM	.	.	?	?	.
CC(C)C[C@H](NC(=O)c1nc[nH]c1C(=O)NC1CCN(C(=O)OC(C)(C)C)CC1)C(=O)OCc1ccccc1	.	?	-79	?	?	.
O=C(c1ccccc1)c1cc([N+](=O)[O-])ccc1N1CCCC1	.	.	.	.	.	.
N/C(=N\OC(=O)c1cccc(Cn2cc(C(F)(F)F)ccc2=O)c1)c1ccccc1	.	.	.	.	.	.
CCC(CO)Nc1ncnc2onc(-c3ccc(F)cc3)c12 (stereo not drawn)	.	.	.	.	.	.
CC(=O)Nc1ccc(S(=O)(=O)N2CCC(N3CCN(Cc4ccc(C)cc4)C(=O)C3=O)CC2)cc1	/	/	/	.	.	/
CCn1c(=O)c2cc(C(=O)N(C)c3ccccc3F)sc2c2ccccc21	.	.	-71.7	14.6µM	?	?
Cc1cccc(NS(=O)(=O)c2ccc(C)c(C(=O)NCC(c3cccs3)N3CCOCC3)c2)c1 (stereo not drawn)	/	/	.	16.4µM	?	/
COc1ccc(C2CC(=O)c3cnc(NC(=O)c4ccccc4)nc3C2)c(OC)c1 (stereo not drawn)	.	.	.	7.31µM	6.51µM	?
CC(CNC(=O)c1ccc(Cn2c(SCc3ccccc3)nc3cccnc32)cc1)c1ccccc1 (stereo not drawn)	/	/	/	21µM	?	/
COc1ccccc1C(=O)NCCCCNC(=O)c1ccccc1OC	/	/	.	.	.	/
Cc1nc(NC(=O)CSc2nc3cccnc3n2Cc2ccccc2)sc1C	13µM	?	.	?	?	?
O=C(NCCCN1CCOCC1)c1cc2c([nH]c3ccccc32)c(-c2cccc(Br)c2)n1	.	?	-73	8.2µM	8.2µM	1.6µM
CCC(=NCCc1c(C)[nH]c2ccc(C)cc12)C1=C(O)CC(c2ccccc2)CC1=O (stereo not drawn)	.	.	.	0.82µM	0.58µM	?
CCNC(=O)/C=C/c1cccc(Br)c1	.	.	/	?	.	/
CCOC(=O)C1CCN(C(=O)C2CCN(c3nn4c(=O)cc(C)nc4s3)CC2)CC1	.	.	.	.	.	.
COc1ccc(O)c(C2Nc3ccccc3-n3c(-c4ccccc4)c4c(=O)n(C)c(=O)n(C)c4c32)c1 (stereo not drawn)	/	/	/	18µM	9.2µM	/
O=C(NCCOc1ccc(F)cc1)c1ccccc1SCc1ccccc1	.	?	-108.1	?	.	?
COc1ccc(C)cc1NC(=O)CN(c1cc(C(F)(F)F)ccc1Cl)S(C)(=O)=O	/	/	/	16µM	?	/
CN1CCCC1CCNS(=O)(=O)c1ccc(Br)cc1 (stereo not drawn)	.	.	.	9.2µM	?	?
C[n+]1ccc(/C=C/c2ccc3c(c2)OCO3)c2ccccc21	/	/	/	.	.	/
Cn1c(SCC(=O)N2CCN(c3ccccc3)CC2)nnc1-c1c[nH]c2ccccc12	.	?	.	?	?	10.3µM
O=C(Cn1nc(C(=O)O)c2ccccc2c1=O)Nc1cc(S(=O)(=O)N2CCCCC2)ccc1Cl	/	/	.	.	.	.

Screening data (PubChem BioAssay)
